Assay outcomes: PubChem, C. David Weaver Laboratory, Vanderbilt University
GIRK2 activ: activators of human GIRK2 potassium channels; P48051; HEK293-GIRK2 thallium flux, Thallos fluorescence, MPD; calls only for hits at 25 µM; hit rate 0.05% among 63,000; AID 1259325; call rule not given here
Target sequence (P48051 whole entry, looked up): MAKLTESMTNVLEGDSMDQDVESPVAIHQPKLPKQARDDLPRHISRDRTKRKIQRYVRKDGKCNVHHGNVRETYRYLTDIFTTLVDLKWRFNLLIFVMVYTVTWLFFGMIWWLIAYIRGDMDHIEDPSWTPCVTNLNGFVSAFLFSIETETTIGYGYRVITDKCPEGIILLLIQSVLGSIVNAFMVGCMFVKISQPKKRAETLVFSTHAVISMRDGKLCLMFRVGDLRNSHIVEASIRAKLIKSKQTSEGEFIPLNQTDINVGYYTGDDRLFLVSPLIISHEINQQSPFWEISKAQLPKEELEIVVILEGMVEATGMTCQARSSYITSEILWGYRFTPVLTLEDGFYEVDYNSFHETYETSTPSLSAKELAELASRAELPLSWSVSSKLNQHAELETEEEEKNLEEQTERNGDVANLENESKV
Starred values were filed as active, the others as inactive; i = inactive; + = active, no number. The entries come from a sample that favours hits as a whole.

SMILES	GIRK2 activ
Cc1[nH]c(=O)[nH]c(=O)c1CCc1nnc(SCC(=O)C(C)(C)C)o1	i
O=C(/C=C/c1ccccc1Cl)Nc1nnc(-c2ccsc2)o1	i
CCn1c(=O)c2c(nc3n(-c4ccc(OC)cc4OC)c(C)cn23)n(C)c1=O	i
COc1ccc(-c2c(C(F)(F)F)oc3cc(OCC(=O)OC(C)(C)C)ccc3c2=O)cc1	i
Cc1cccc(-n2ncc3c(=O)n(CC(=O)N4CCCc5ccccc54)cnc32)c1C	i
O=C(Nc1ccccc1-c1ccc(=O)[nH]n1)c1cnccn1	i
CCN(CC)c1ccc(-c2noc(CN3CCSCC3)n2)cn1	i
CCCCOc1ccc(C(=O)N(Cc2ccco2)c2nc3ccc(S(C)(=O)=O)cc3s2)cc1	i
Cn1c(=O)c2c(nc(NCCO)n2CC(O)COc2ccc(Cl)cc2)n(C)c1=O (stereo not drawn)	i
CS(=O)(=O)c1ccc2nc(N(Cc3ccco3)C(=O)c3ccc(Br)s3)sc2c1	i
CCn1c(=O)c2c(nc3n(-c4ccccc4OC)c(-c4ccccc4)cn23)n(C)c1=O	+
COc1ccc(NC(=O)c2c(O)c3sccc3n(C)c2=O)cc1Cl	i
Cn1nc(CNC(=O)c2cc(Br)ccc2Cl)cc1-c1ccco1	i
CCOC(=O)N1CCC(NC(=O)Cn2ccc3ccccc32)CC1	i
CCn1c(=O)c2c(nc3n(-c4ccc(OC)cc4OC)c(-c4ccccc4)cn23)n(C)c1=O	i
CC(=O)Cn1c(=O)c2c(nc3n(-c4cccc(C)c4C)c(C)cn23)n(C)c1=O	i
COc1cccc(N2CC(C(=O)NCCc3csc(-n4nc(C)cc4C)n3)CC2=O)c1 (stereo not drawn)	i
O=C(Nc1ccc2c(c1)OCCO2)c1nnn(-c2ccccc2Cl)c1-c1ccccn1	+
O=C(c1nnn(-c2ccccc2Cl)c1-c1ccccn1)N1CCN(c2ncccn2)CC1	i
O=C(Cn1ccc2ccccc21)NC1CCN(Cc2ccccc2)CC1	+
O=C(c1ccccc1Cl)N1CCN(c2cc(-c3ccccc3)ncn2)CC1	i
CCn1c(=O)c2c(nc3n(-c4cc(OC)ccc4OC)c(-c4ccccc4)cn23)n(C)c1=O	+
CCOC(=O)c1cn[nH]c1S(=O)(=O)Nc1cccc(CC)c1	i
O=C(c1nnn(-c2ccc(Cl)cc2)c1-c1cccnc1)N1CCN(Cc2ccccc2)CC1	i
O=C(Nc1cc(Cl)ccc1O)c1cnn2c1OCCC2	+
SMILES	GIRK2 activ
Cc1ccc(N2CCN(C(=O)c3cccc(N4CCCS4(=O)=O)c3)CC2)c(C)c1	i
C#CCSc1nnc(N2CCN(c3ccc(F)cc3)CC2)s1	i
COc1ccccc1-n1nnc(C(=O)Nc2nc(C)cs2)c1-c1ccccn1	+
CC(C)(C)OC(=O)COc1ccc2c(=O)c(-c3ccccc3)c(C(F)(F)F)oc2c1	i
O=C(Nc1ccc(F)cc1)c1nnn(-c2ccccc2Cl)c1-c1ccccn1	i
CCCCc1ccc(NC(=O)Cn2nc3ccc(C(=O)Nc4ccc(OC)cc4)cn3c2=O)cc1	i
CCOc1ccccc1N1CCN(S(=O)(=O)c2n[nH]c(C)c2C(=O)OC)CC1	i
O=P(O)(O)OC1C(O)C(O)C(O)C(O)C1O (stereo not drawn)	i
O=C(CSc1ccc(F)cc1)Nc1nc2c(s1)COCC2	i
Cc1ccc(NC(=O)Nc2cnc(N3CCN(C)CC3)nc2)c(Cl)c1	i
Cc1nc(-c2ccc(F)cc2)sc1-c1cc(C(=O)N(C)Cc2ccccc2)n[nH]1	i
CSc1ccccc1NC(=O)C(=O)NCC1(c2ccccc2)CCOCC1	+
O=C(COc1ccc(-c2ccccc2)cc1)Nc1cc(N2CCOCC2)ncn1	i
CS(=O)(=O)c1ccc2nc(N(Cc3ccco3)C(=O)C3CCCCC3)sc2c1	+
Cc1cc(C)c(NC(=O)Cn2nc3ccc(SC4CCCCC4)nn3c2=O)c(C)c1	i
Cc1nnsc1C(=O)N1CCN(c2ccc(-c3noc(C4CC4)n3)cn2)CC1	i
COCCCNC(=O)CSc1nc(-c2ccc(OC)c(OC)c2)[nH]c1-c1ccc(F)cc1	i
COc1ccccc1-n1nnc(C(=O)NCc2nc3ccccc3n2C)c1-c1ccccn1	i
COc1cccc(-n2nnc(C(=O)NCc3ccc(C(C)C)cc3)c2-c2ccncc2)c1	i
N#Cc1nc(-c2ccc(S(=O)(=O)N3CCOCC3)cc2)oc1NCc1ccco1	i
Cc1cc2c(=O)n(C)c(SCC(=O)Nc3ccc(O)cc3)nc2s1	i
Cc1ccc(CNC(=O)c2c(O)c3sccc3[nH]c2=O)cc1	i
CCC(C(=O)NCCn1nc(C)cc1C)c1ccccc1 (stereo not drawn)	i
COc1coc(C(=O)Nc2ccc(Oc3ccccc3)cc2)cc1=O	+
COc1coc(C(=O)Nc2ccc(C)c(Cl)c2)cc1=O	i
COc1cc(/C=C2\SC(=S)N(c3ccc(O)cc3)C2=O)ccc1O	i
N#C/C(C(=O)Nc1ccccc1F)=C1/SC(Cc2ccc(Cl)cc2)C(=O)N1c1ccccc1 (stereo not drawn)	i
